Hit rate of the full screen: of about 5,500 compounds, about 2,000 (36%) were called active. Not shown: some 18% with an inconclusive outcome. Cut-off read from the data, not from the text of the source: active = normalized growth mostly below about 0.91 (no sharp cut-off); inconclusive = no clear call, values can overlap the other calls; inactive = mostly above about 0.92. Some of the results follow.
Experiment: chemical genetic growth profiling, strain panel (AID 1159580);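 note: tested at 20 µM; growth read once vehicle control cultures reached saturation at 30 °C; 1 = growth at the plate median or of vehicle wells; lower values mean less growth of the strain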
Details: S. cerevisiae deletion strains, growth OD
[1] = locus YDL101C, strain DUN1, active compounds read low
[2] = locus YHR030C, strain SLT2, active compounds read low

Measured: normalized growth

COC(=O)C1=C(Nc2ccc(Cl)cc2)CSC1
active: locus YDL134C, strain PPH21, active compounds read low 0.773 | locus YEL061C, strain CIN8, active compounds read low 0.771 | [2] 0.203 | locus YJL187C, strain SWE1, active compounds read low 0.902 | locus YKL190W, strain CNB1, active compounds read low 0.834 | locus YLR039C, strain RIC1, active compounds read low 0.455 | locus YLR085C, strain ARP6, active compounds read low 0.368 | locus YLR262C, strain YPT6, active compounds read low 0.468 | locus YML094W, strain GIM5, active compounds read low 0.833 | locus YMR307W, strain GAS1, active compounds read low 0.417 | locus YNL298W, strain CLA4 (second series), active compounds read low 0.676 | locus YNR030W, strain Alg12, active compounds read low 0.759 | locus YOL006C, strain TOP1, active compounds read low 0.522 | locus YPL241C, strain CIN2, active compounds read low 0.742 | locus YPR135W, strain CTF4, active compounds read low 0.314
inactive: locus YAL013W, strain DEP1, active compounds read low 0.956 | locus YBR229C, strain ROT2, active compounds read low 0.967 | locus YCL061C, strain MRC1, active compounds read low 0.959 | [1] 0.941 | locus YDR150W, strain NUM1, active compounds read low 0.929 | locus YGR078C, strain PAC10, active compounds read low 0.949 | locus YHR087W, strain rtc3, active compounds read low 0.962 | locus YJR075W, strain HOC1, active compounds read low 0.911 | locus YLR058C, strain SHM2 (second series), active compounds read low 0.969 | locus YMR219W, strain ESC1, active compounds read low 0.972 | locus YMR263W, strain SAP30, active compounds read low 0.953 | locus YNL153C, strain GIM3, active compounds read low 0.965 | locus YNL322C, strain KRE1, active compounds read low 0.97 | locus YPL055C, strain LGE1, active compounds read low 0.811

Clc1ccccc1N/N=C\Cc1nnnn1-c1ccccc1
inactive: locus YAR019C, strain CDC15, active compounds read low 0.982 | locus YBL105C, strain PKC1, active compounds read low 0.966 | locus YBR135W, strain CKS1, active compounds read low 0.962 | locus YBR136W, strain MEC1, active compounds read low 0.966 | locus YBR160W, strain CDC28, active compounds read low 0.97 | locus YDL017W, strain CDC7, active compounds read low 0.98 | locus YDL028C, strain MPS1, active compounds read low 0.972 | [1] 0.976 | locus YDL108W, strain KIN28, active compounds read low 0.974 | locus YDL132W, strain cdc53, active compounds read low 0.953 | locus YDL214C, strain PRR2, active compounds read low 0.904 | locus YDR052C, strain DBF4, active compounds read low 0.974 | locus YDR054C, strain cdc34, active compounds read low 0.96 | locus YDR226W, strain ADK1, active compounds read low 0.972 | locus YDR477W, strain SNF1, active compounds read low 0.898 | locus YER123W, strain YCK3, active compounds read low 0.729 | locus YER133W, strain GLC7, active compounds read low 0.91 | locus YFL009W, strain cdc4, active compounds read low 0.965 | locus YFL029C, strain CAK1, active compounds read low 0.966 | locus YFR003C, strain YPI1, active compounds read low 0.97 | locus YFR019W, strain FAB1, active compounds read low 0.831 | locus YFR028C, strain CDC14, active compounds read low 0.957 | locus YGR040W, strain KSS1, active compounds read low 0.91 | locus YGR052W, strain FMP48, active compounds read low 0.827 | [2] 0.924 | locus YHR079C, strain IRE1, active compounds read low 0.85 | locus YHR082C, strain KSP1, active compounds read low 0.951 | locus YHR205W, strain SCH9, active compounds read low 0.863 | locus YIL147C, strain SLN1, active compounds read low 0.971 | locus YJL095W, strain BCK1, active compounds read low 0.716 | locus YJL128C, strain PBS2, active compounds read low 0.951 | locus YJL157C, strain FAR1, active compounds read low 0.893 | locus YJR016C, strain ILV3, active compounds read low 0.96 | locus YJR066W, strain TOR1 (second series), active compounds read low 0.774 | locus YJR066W, strain TOR1, active compounds read low 0.888 | locus YKL048C, strain ELM1, active compounds read low 0.92 | locus YKL067W, strain YNK1, active compounds read low 0.89 | locus YKL101W, strain HSL1, active compounds read low 0.889 | locus YKL193C, strain SDS22, active compounds read low 0.966 | locus YKL203C, strain TOR2, active compounds read low 0.929 | locus YLR113W, strain HOG1, active compounds read low 0.923 | locus YLR133W, strain CKI1, active compounds read low 0.888 | locus YLR403W, strain SFP1, active compounds read low 0.814 | locus YML070W, strain DAK1, active compounds read low 0.787 | locus YMR001C, strain CDC5, active compounds read low 0.967 | locus YMR205C, strain PFK2 (second series), active compounds read low 0.92 | locus YMR277W, strain FCP1, active compounds read low 0.969 | locus YNL006W, strain LST8, active compounds read low 0.98 | locus YNL020C, strain ARK1, active compounds read low 0.878 | locus YNL161W, strain CBK1, active compounds read low 0.974 | locus YNL183C, strain NPR1, active compounds read low 0.89 | locus YNL207W, strain RIO2, active compounds read low 0.958 | locus YNL222W, strain SSU72, active compounds read low 0.973 | locus YNL307C, strain MCK1 (second series), active compounds read low 0.669 | locus YOL078W, strain AVO1, active compounds read low 0.962 | locus YOL136C, strain PFK27, active compounds read low 0.795 | locus YOR119C, strain RIO1, active compounds read low 0.924 | locus YOR231W, strain MKK1, active compounds read low 0.845 | locus YOR329C, strain SCD5, active compounds read low 0.971 | locus YPL031C, strain PHO85, active compounds read low 0.853 | locus YPL153C, strain RAD53, active compounds read low 0.832 | locus YPL204W, strain HRR25, active compounds read low 0.818 | locus YPL209C, strain IPL1, active compounds read low 0.967 | locus YPL256C, strain CLN2, active compounds read low 0.99 | locus YPR025C, strain CCL1, active compounds read low 0.973 | locus YPR106W, strain ISR1, active compounds read low 0.98 | locus YPR111W, strain DBF20, active compounds read low 0.963 | strain NNK1, active compounds read low 0.992 | strain TSCII, active compounds read low 0.963
active: locus YGR092W, strain DBF2, active compounds read low 0.282 | locus YOR061W, strain CKA2, active compounds read low 0.567

Reference: PubChem BioAssay AID1159580 (chemical genetic matrix, 2015)
